PubChem BioAssay
For part of these data: Results with a measured potency or affinity are listed apart. Records with an inconclusive call do not appear. Calls of active or inactive are those of the source.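 Rule for the calls, unless noted: active = fitted dose curve reaches 40% lysis signal rise at or below the highest valid concentration tested for that sample; inconclusive = flat fit between 30% and 70%, or poor curve fit; inactive = signal falls, stays flat within 30%, or no crossing.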

Legend:
[1] = fungal growth arrest, C. neoformans – Alamar Blue, cherry-picks, dose response (AID 686998;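 active = falling signal with fitted half-maximal potency no higher than twice the top valid tested dose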)
[2] = C. neoformans lysis by adenylate kinase leakage – AK release luminescence, cherry-picks, dose response (AID 687000);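 note: luminescent detection of adenylate kinase leaking from lysed yeast; 0% = median neutral control signal and 100% = double that signal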
[3] = viability loss in HepG2 hepatoma cells – cell-based, cherry-picks, set 2, cytotoxicity control, dose response (AID 687002;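 active = a dose-response fit showing signal loss, with half-maximal concentration no higher than twice the top tested dose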)
[4] = small molecules captured by biotinylated probe aFSTL3 – biochemical, small-molecule microarray, fluorescence 635/667, stem cell growth factor project, primary screen (AID 1064); details: higher = more signal;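 note: measures binding of the biotinylated anti-FSTL3 antibody to printed compounds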
[5] = binders from COS7 lysate, DM2A8 probe, primary screen, torsin A project, cell lysate, small-molecule microarray, fluorescence 635/667 (AID 1065); details: higher = more signal, COS7 lysate expressing mutant human TOR1A
[6] = small molecules captured by biotinylated probe aFGF2 – biochemical, small-molecule microarray, fluorescence 635/667, stem cell growth factor project, primary screen (AID 1067); details: higher = more signal;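 note: measures binding of biotinylated aFGF2 protein to printed compounds on slides; z-score merges feature fluorescence and signal-to-noise across triplicate slides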
[7] = small molecules captured by biotinylated probe aFGF10 – biochemical, small-molecule microarray, fluorescence 635/667, stem cell growth factor project, primary screen (AID 1071); details: higher = more signal;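 note: score merges 667 nm spot intensity and signal to noise from triplicate slides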
[8] = molecular target: Neurogenic locus notch homolog protein 2 (Homo sapiens) (UniProt Q04721); test: small molecules binding Notch2 protein – biochemical, small-molecule microarray, 635 nm fluorescence, stem cell growth factors, primary screen (AID 1073); details: higher = more signal
Chain of Neurogenic locus notch homolog protein 2 (Homo sapiens) (Q04721 whole entry, looked up, canonical isoform): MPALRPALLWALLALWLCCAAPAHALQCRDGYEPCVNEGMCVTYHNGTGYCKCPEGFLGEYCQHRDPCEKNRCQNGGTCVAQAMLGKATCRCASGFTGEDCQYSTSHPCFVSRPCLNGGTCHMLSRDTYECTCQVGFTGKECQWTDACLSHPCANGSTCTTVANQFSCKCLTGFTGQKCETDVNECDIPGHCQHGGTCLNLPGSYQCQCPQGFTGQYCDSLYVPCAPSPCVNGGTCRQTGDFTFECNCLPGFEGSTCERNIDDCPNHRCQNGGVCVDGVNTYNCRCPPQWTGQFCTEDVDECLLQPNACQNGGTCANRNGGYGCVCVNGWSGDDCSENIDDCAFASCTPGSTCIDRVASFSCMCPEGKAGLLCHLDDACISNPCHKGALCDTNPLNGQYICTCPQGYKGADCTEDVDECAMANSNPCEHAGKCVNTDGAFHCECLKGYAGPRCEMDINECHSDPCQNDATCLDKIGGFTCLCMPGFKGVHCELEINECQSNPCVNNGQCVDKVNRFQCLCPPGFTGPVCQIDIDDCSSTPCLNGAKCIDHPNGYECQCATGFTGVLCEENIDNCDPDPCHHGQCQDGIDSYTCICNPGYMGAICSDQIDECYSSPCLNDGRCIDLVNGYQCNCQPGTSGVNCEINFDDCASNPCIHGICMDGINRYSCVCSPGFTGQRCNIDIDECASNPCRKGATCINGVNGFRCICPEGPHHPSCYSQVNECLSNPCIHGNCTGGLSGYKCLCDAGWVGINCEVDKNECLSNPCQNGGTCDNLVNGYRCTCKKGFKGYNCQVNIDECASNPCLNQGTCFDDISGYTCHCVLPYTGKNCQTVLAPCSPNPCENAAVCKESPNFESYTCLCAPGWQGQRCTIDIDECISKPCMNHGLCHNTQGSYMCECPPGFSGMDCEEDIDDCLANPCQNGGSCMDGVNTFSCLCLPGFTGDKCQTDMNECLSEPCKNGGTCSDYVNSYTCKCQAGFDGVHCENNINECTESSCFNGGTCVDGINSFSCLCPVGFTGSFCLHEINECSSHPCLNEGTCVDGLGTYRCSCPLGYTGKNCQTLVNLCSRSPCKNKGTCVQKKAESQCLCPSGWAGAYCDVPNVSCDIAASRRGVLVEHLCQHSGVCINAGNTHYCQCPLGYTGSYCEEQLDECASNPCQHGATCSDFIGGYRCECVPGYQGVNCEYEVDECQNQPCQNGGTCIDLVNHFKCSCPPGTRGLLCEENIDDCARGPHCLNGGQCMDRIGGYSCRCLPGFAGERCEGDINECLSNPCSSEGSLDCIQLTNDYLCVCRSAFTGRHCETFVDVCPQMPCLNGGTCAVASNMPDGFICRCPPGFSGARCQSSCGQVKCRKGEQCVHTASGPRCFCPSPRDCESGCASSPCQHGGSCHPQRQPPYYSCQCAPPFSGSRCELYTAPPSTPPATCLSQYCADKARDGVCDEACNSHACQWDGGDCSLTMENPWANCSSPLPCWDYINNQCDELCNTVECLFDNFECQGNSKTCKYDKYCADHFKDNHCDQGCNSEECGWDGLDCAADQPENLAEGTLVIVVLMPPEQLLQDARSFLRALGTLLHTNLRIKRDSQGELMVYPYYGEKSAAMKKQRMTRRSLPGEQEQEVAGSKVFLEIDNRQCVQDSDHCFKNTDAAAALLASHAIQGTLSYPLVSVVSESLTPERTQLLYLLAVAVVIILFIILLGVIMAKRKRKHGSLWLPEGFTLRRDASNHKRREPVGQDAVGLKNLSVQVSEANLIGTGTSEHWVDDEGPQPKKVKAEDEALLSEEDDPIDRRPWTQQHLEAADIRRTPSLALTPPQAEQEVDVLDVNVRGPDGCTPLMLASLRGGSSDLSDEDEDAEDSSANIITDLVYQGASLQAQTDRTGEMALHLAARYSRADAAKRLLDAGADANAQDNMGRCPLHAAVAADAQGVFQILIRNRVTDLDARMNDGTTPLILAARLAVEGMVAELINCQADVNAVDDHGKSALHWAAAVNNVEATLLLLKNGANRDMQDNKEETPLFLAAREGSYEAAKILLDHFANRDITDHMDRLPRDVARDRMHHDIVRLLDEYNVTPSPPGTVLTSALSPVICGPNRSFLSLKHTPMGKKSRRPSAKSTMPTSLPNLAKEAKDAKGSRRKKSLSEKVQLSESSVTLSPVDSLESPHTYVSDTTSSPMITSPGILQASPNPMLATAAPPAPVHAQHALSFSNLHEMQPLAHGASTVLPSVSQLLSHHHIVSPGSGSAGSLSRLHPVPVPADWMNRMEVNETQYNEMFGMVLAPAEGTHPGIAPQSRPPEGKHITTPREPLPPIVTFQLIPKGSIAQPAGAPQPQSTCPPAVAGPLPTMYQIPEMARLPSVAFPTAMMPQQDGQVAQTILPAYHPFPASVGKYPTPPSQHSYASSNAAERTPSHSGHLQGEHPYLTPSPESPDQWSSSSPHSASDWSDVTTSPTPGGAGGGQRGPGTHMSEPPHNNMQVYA

[9] = molecular target: Pro-neuregulin-1, membrane-bound isoform (Homo sapiens) (UniProt Q02297); test: small molecules binding neuregulin-1 protein – biochemical, small-molecule microarray, fluorescence 635/667, psychiatric disease protein project, primary screen (AID 1075); details: NRG1 binding, 635 nm fluorescence, higher = more signal;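 note: score combines 667 nm spot fluorescence with signal to noise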
Chain of Pro-neuregulin-1, membrane-bound isoform (Homo sapiens) (Q02297 whole entry, looked up, the tested form may be a part, canonical isoform): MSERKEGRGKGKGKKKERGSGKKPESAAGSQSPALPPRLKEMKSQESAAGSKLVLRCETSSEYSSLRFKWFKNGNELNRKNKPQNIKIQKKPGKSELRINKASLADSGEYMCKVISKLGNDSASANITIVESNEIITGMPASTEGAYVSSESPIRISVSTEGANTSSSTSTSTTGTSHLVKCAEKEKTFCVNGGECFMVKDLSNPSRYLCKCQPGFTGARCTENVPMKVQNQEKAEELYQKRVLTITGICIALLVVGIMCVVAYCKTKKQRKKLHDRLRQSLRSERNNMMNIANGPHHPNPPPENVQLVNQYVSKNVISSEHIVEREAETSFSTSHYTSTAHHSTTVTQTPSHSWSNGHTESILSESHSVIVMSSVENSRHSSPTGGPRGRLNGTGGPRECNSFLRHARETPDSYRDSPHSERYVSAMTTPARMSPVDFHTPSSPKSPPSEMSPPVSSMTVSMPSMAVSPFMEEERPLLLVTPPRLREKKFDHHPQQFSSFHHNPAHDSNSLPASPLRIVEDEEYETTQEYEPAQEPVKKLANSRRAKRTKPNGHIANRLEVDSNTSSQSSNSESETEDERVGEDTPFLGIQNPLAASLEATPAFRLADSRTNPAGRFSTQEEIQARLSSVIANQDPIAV

[10] = test system: Neuregulin-1 EGF-like domain; test: small molecules binding NRG1 EGF domain – biochemical, small-molecule microarray, 635 nm fluorescence, primary screen (AID 1081); details: higher = more signal;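 note: binding of the protein to compounds printed on small-molecule microarray slides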
[11] = FRG1 expression reporter modulators in myotubes – cell-based, C2C12 myotubes, firefly/Renilla luciferase, luminescence, FRG1 inhibition for FSHD, primary screen (AID 1084); details: FRG1 promoter luciferase, higher = more signal, called active from +8 up or from −8 down
[12] = small molecules captured by biotinylated probe aFST – biochemical, small-molecule microarray, fluorescence 635/667, stem cell growth factor project, primary screen (AID 1086); details: higher = more signal;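 note: score merges 667 nm fluorescence with signal-to-noise of each printed compound spot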
[13] = binders of probe aHhip on microarray, primary screen, stem cell growth factor project, biochemical, small-molecule microarray, fluorescence 635/667 (AID 1087); details: higher = more signal;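 note: score merges spot fluorescence at 667nm with spot signal to noise ratio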
[14] = test system: PRMT1 (protein arginine N-methyltransferase 1); test: small molecules binding arginine methyltransferase PRMT1 – biochemical, small-molecule microarray, 635 nm fluorescence, primary screen (AID 1088); details: higher = more signal;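 note: binding of Prmt1 protein to compounds spotted on small-molecule microarray slides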
[15] = growth effects on S. cerevisiae YJM789 – YJM789 clinical isolate, OD600, 24 h, basal, primary screen (AID 1089); details: higher = more signal, called active from +8 up or from −8 down;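 note: growth of clinical yeast isolate S. cerevisiae YJM 789 seeded 1000 cells per well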
[16] = S. pombe growth modifiers, basal conditions – strain 972, OD600, 24 h, no modulator, primary screen (AID 1090);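 note: basal condition with compound alone and no growth modifier present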; details: S. pombe 972 growth, higher = more signal, called active from +8 up or from −8 down
[17] = budding yeast growth modifiers under rapamycin – strain BY4716, OD600, 96 h, primary screen (AID 1091); details: S. cerevisiae BY4716 + rapamycin, higher = more signal, called active from +8 up or from −8 down
[18] = molecular target: Torsin-1A-interacting protein 2 (Homo sapiens) (UniProt Q8NFQ8); test: small molecules binding lysate-expressed LULL1 – cell lysate, human LULL1 lysate, 635/667 nm fluorescence, primary screen (AID 1092); details: small-molecule microarray, hLULL1 lysate binding, 635 nm fluorescence; higher = more signal;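 note: probe is lysate of COS7 cells overexpressing human LULL1; score merges per-feature 667 nm fluorescence with signal-to-noise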
Chain of Torsin-1A-interacting protein 2 (Homo sapiens) (Q8NFQ8 whole entry, looked up): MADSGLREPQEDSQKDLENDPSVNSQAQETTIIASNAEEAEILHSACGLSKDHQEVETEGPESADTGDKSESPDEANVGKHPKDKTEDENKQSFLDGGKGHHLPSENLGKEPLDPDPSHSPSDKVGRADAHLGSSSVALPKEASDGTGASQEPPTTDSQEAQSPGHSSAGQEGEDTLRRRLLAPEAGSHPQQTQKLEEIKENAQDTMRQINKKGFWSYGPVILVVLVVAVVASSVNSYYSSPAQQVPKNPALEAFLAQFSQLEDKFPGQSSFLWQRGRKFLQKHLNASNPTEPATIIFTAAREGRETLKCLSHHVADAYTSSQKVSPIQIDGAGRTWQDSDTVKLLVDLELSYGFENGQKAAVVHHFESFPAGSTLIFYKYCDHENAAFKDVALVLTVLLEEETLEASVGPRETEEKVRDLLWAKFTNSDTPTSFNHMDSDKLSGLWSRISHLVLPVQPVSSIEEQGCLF

[19] = optical density change of DRC41 E. coli – strain DRC41, OD650, 24 h, E. coli filamentation project, primary screen (AID 1093);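 note: MC1000 strain lacking acrAB efflux and sulA so SOS filamentation is blocked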; details: E. coli DRC41 growth, higher = more signal, called active from +8 up or from −8 down

C[C@@H]1CN([C@@H](C)CO)C(=O)CCCn2nncc2CO[C@@H]1CN(C)Cc1cccc(C(F)(F)F)c1
outcome [1]: inactive
outcome [2]: inactive
outcome [3]: inactive

O=C1O[C@@H](c2ccccc2)[C@@H](c2ccccc2)N2[C@@H](c3ccc(OCCO)cc3)[C@]3(C(=O)Nc4ccc(C#CC5(O)CCCCCC5)cc43)[C@@H](C(=O)NC[C@H](O)c3ccccc3)[C@H]12
composite z-score [4]: 0.0882
composite z-score [5]: 1
composite z-score [6]: -0.0258
composite z-score [7]: 1.06
composite z-score [8]: 1.42
composite z-score [9]: 1.43
composite z-score [10]: 1.26
z-score [11]: -0.222 (inactive)
composite z-score [12]: 0.934
composite z-score [13]: -0.191
composite z-score [14]: 1.55
z-score [15]: 1.24 (inactive)
z-score [16]: 1.21 (inactive)
z-score [17]: 5.49 (inactive)
composite z-score [18]: 2.3
z-score [19]: 3.13 (inactive)

CC(C)NC(=O)[C@@H]1c2ccccc2C(=O)N(Cc2cc(F)cc(C(F)(F)F)c2)[C@H]1c1ccc(CO)cc1
composite z-score [4]: 1.02
composite z-score [5]: -0.197
composite z-score [6]: -0.141
composite z-score [7]: -1.12
composite z-score [8]: -0.636
composite z-score [9]: 0.433
composite z-score [10]: 0.844
z-score [11]: 0.842 (inactive)
composite z-score [12]: 0.136
composite z-score [13]: -0.149
composite z-score [14]: -0.305
z-score [15]: -0.354 (inactive)
z-score [16]: -0.92 (inactive)
z-score [17]: -1.17 (inactive)
composite z-score [18]: 2.48
z-score [19]: 1.52 (inactive)

COc1c(C)cc(-c2cc3c(c(CCc4ccccc4)n2)[Si](C(C)C)(C(C)C)OC3)cc1C
composite z-score [4]: -0.496
composite z-score [5]: 1.49
composite z-score [6]: -0.125
composite z-score [7]: 0.358
composite z-score [8]: 0.364
composite z-score [9]: -0.355
composite z-score [10]: 0.578
z-score [11]: -0.14 (inactive)
composite z-score [12]: 0.287
composite z-score [13]: -0.0346
composite z-score [14]: 1.42
z-score [15]: -0.819 (inactive)
z-score [16]: -1.57 (inactive)
z-score [17]: -0.618 (inactive)
composite z-score [18]: 0.778
z-score [19]: 2.29 (inactive)

O=C(NCC(F)(F)F)[C@@H]1c2ccccc2C(=O)N(C2Cc3ccccc3C2)[C@H]1c1ccc(CO)cc1
composite z-score [4]: 0.833
composite z-score [5]: -0.67
composite z-score [6]: -0.0487
composite z-score [7]: -0.514
composite z-score [8]: -0.98
composite z-score [9]: -0.0643
composite z-score [10]: 0.0014
z-score [11]: -0.827 (inactive)
composite z-score [12]: -0.187
composite z-score [13]: -0.353
composite z-score [14]: -0.236
z-score [15]: -0.62 (inactive)
z-score [16]: -1.06 (inactive)
z-score [17]: -0.501 (inactive)
composite z-score [18]: 0.492
z-score [19]: 2.12 (inactive)

CC1CC/C=C\[C@H]2OC34C=CCN(C(C)C)C(=O)[C@H]3N(C(CO)C(C)C)C(=O)[C@@H]4C2C(=O)O1 (stereo not given in full)
composite z-score [4]: 1.54
composite z-score [5]: -0.267
composite z-score [6]: -0.0985
composite z-score [7]: -0.365
composite z-score [8]: -0.662
composite z-score [9]: -0.593
composite z-score [10]: 0.475
z-score [11]: -0.416 (inactive)
composite z-score [12]: -0.422
composite z-score [13]: -0.0994
composite z-score [14]: -0.825
z-score [15]: 0.959 (inactive)
z-score [16]: -1.84 (inactive)
z-score [17]: -0.631 (inactive)
composite z-score [18]: 1.55
z-score [19]: 2.14 (inactive)

CC(C)(C)c1ccc(OCC(=O)NC(c2ccccc2)c2ccccc2)cc1
outcome [1]: inactive
outcome [2]: inactive
outcome [3]: inactive

O=c1n(-c2ccccc2)c(=O)n2n1CC(COc1ccccc1)=C1[C@@H](CCc3ccccc3)OB(O)C[C@@H]12
composite z-score [4]: -0.62
composite z-score [5]: -0.128
composite z-score [6]: -0.031
composite z-score [7]: 0.96
composite z-score [8]: 0.893
composite z-score [9]: 0.97
composite z-score [10]: 0.706
z-score [11]: -4.24 (inactive)
composite z-score [12]: 0.642
composite z-score [13]: 0.0524
composite z-score [14]: 1.42
z-score [15]: 0.173 (inactive)
z-score [16]: -3.03 (inactive)
z-score [17]: -1.44 (inactive)
composite z-score [18]: 1.39
z-score [19]: 1.92 (inactive)

Cc1ccc(S[C@]2(C(=O)NCCN3CCOCC3)CC(=O)N(Cc3cc(C(F)(F)F)cc(C(F)(F)F)c3)[C@@H]2c2ccc(CO)cc2)cc1
composite z-score [4]: 0.62
composite z-score [5]: -0.439
composite z-score [6]: -0.15
composite z-score [7]: -1.35
composite z-score [8]: -1.26
composite z-score [9]: 1.04
composite z-score [10]: -0.382
z-score [11]: -1.67 (inactive)
composite z-score [12]: -0.341
composite z-score [13]: -0.0632
composite z-score [14]: 1.24
z-score [15]: -1.03 (inactive)
z-score [16]: -3.43 (inactive)
z-score [17]: -2.07 (inactive)
composite z-score [18]: 1.47
z-score [19]: 0.611 (inactive)

C=CC[C@]1(C(=O)N2CCCCC2)COC(c2ccc(OCCCO)cc2)=N1
composite z-score [4]: 0.892
composite z-score [5]: 0.586
composite z-score [6]: -0.153
composite z-score [7]: -1.44
composite z-score [8]: -1.58
composite z-score [9]: 1.05
composite z-score [10]: 0.796
z-score [11]: -2.05 (inactive)
composite z-score [12]: -0.329
composite z-score [13]: -0.251
composite z-score [14]: 0.517
z-score [15]: -0.485 (inactive)
z-score [16]: -5.08 (inactive)
z-score [17]: -2.75 (inactive)
composite z-score [18]: 2.43
z-score [19]: 1.16 (inactive)

C=CCC(OC(C)=O)[C@@H]1[C@@H](N(Cc2cccc3ccccc23)C(=O)c2cccc3ccccc23)c2cc(OCCCO)ccc2N1C(=O)Cc1ccc(OC)cc1 (stereo not given in full)
composite z-score [4]: -0.0733
composite z-score [5]: -0.136
composite z-score [6]: -0.0569
composite z-score [7]: 0.108
composite z-score [8]: 0.568
composite z-score [9]: 0.123
composite z-score [10]: 0.193
z-score [11]: -1.64 (inactive)
composite z-score [12]: 0.03
composite z-score [13]: -0.0994
composite z-score [14]: 0.435
z-score [15]: -1.17 (inactive)
z-score [16]: -1.59 (inactive)
z-score [17]: -0.8 (inactive)
composite z-score [18]: 1.52
z-score [19]: 2.09 (inactive)
